# APP 5'UTR act – activates APP 5'UTR luciferase reporter; AID 1276; activation, % at 2 µM; SH-SY5Y APP 5'UTR luciferase reporter, luminescence; zero percent = DMSO vehicle wells; actives 1% (n = 190,000);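 active = activation above a set limit, based on mean plus 3 SD of controls, cut at about 140% in these data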
# NF-kB expr up – NF-kB expression increase, human neuronal cells | NF-kB reporter expression; active compounds read high | fold change at 12.5 µM | actives 1.6% (n = 190,000) | AID 1239; in the data active = fold change above about 3.3
# Hsp70 activator – Hsp70 transcriptional activation, primary screen; AID 1203; activation, % at 10 µM; actives 0.04% (n = 200,000); HeLa Hsp70 promoter luciferase reporter, luminescence; scaled: vehicle 0, proteasome-inhibitor control 100%;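 active = activation above the mean across all tested compounds plus 3 SD, cutoff set per campaign, cut at about 5.5% in these data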;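 note: 100% = MG132 at 30 µM as the positive control and 0% = DMSO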
# STAT1 act – STAT1 signaling activation. activation (% of control), % at 5.5 µM. AID 932. actives 2.6% (n = 200,000). NIH 3T3 STAT1-luciferase reporter, IFN-gamma, luminescence; 100% = IFN-gamma alone, no compound;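 active = activation above the screen-wide mean activation plus 3 SD, cut at about 130% in these data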;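 note: raw ratio to IFN-gamma control signal so 100% means no change and 0% no light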
# APP 5UTR inh – APP translation inhibition. inhibition, % at 2 µM. SH-SY5Y APP 5'UTR-luciferase reporter, luminescence. actives 0.82% (n = 190,000);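 active = inhibition above a set limit, derived from the sample mean plus 3 SD, cut at about 45% in these data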
# Wee1 degr inh – blocks degradation of human Wee1 kinase. HeLa Luc-Wee1K328M stability, luciferase luminescence; 100% = proteasome inhibitor MG132 effect. reporter increase, % at 5 µM. P30291. AID 1321. actives 1.2% (n = 220,000);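 active = activation above the mean of all tested compounds plus 3 SD, set per screening run, cut at about 8.8% in these data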;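 note: cells exposed to compound for 20 h before luminescence read; 0% = DMSO alone and 100% = MG132 at 30 µM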
# Target sequence (P30291 whole entry K328M): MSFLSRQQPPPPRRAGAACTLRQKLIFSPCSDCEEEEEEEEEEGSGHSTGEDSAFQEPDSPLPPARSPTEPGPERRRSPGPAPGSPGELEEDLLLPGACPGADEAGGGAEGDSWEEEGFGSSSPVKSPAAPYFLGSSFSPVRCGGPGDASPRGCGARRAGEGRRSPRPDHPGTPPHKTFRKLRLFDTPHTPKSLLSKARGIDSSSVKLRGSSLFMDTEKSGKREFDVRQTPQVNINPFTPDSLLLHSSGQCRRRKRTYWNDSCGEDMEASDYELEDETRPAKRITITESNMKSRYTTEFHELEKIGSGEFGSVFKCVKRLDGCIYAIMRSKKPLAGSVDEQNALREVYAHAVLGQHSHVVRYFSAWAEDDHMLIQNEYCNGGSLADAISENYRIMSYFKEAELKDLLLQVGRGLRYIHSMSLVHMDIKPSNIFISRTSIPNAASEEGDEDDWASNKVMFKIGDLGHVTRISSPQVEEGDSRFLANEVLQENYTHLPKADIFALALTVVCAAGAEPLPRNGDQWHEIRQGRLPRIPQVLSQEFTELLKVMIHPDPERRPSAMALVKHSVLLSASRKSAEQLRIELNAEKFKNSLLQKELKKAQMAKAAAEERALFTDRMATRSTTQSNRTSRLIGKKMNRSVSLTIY
# STAT1 act conf – confirmation of STAT1 signaling activators | actives 97% (n = 1,200) | activation (% of control), % at 5.7 µM | NIH 3T3 STAT1-luciferase reporter, IFN-gamma potentiation, luminescence; 100% = IFN-gamma EC80 alone, no compound | shares compounds with STAT1 act | AID 1262;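 active = activation above a set limit carried over from the earlier primary STAT1 screen, cut at about 140% in these data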;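 note: simple ratio to median IFN-gamma plus DMSO wells so 0% means no light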
# NFkB act – activates NF-kappaB, counter-screen to STAT1 activators; shares compounds with STAT1 act; HEK293T NF-kB luciferase reporter, TNF-alpha stimulated, luminescence; 100% = TNF-alpha with vehicle only; activation (% of control), % at 5.7 µM; actives 43% (n = 1,200); AID 1306;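 active = activation above the mean of solvent-only control wells plus 3 SD, set per campaign, cut at about 130% in these data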;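 note: TNF-alpha given at a submaximal dose yielding about 80% of full reporter signal; values are well signal over median control so 100% means no change and 0% no light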
# STAT3 act STAT1c – counter-screen for STAT1 activators: human STAT3 activation. shares compounds with STAT1 act. U3A cells STAT3-luciferase reporter, IL-6, luminescence; cells lack STAT1; 100 = IL-6 alone, no compound effect. activation (% of control), % at 5.7 µM. actives 46% (n = 1,200);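 active = activation above the solvent-only control well mean plus 3 SD, set per plate batch, cut at about 110% in these data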;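 note: 0% = no luminescence and 100% = median IL-6 plus DMSO wells; higher means more STAT3 reporter activation so hits are non-selective activators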
# The depositor's hits bear a star; . = no result given. In the library only some 4.8% were active in any assay of this set; here they are far more common.
SMILES,APP 5'UTR act,NF-kB expr up,Hsp70 activator,STAT1 act,APP 5UTR inh,Wee1 degr inh,STAT1 act conf,NFkB act,STAT3 act STAT1c
CC1=CC(=C2C(=O)c3ccccc3C2=O)C=C(C)N1Cc1ccco1,128.3,4.63*,0.0,164.9*,-128.3,4.0,178.1*,133.8*,109.3
CN(C)S(=O)(=O)c1ccc(Cl)c(NC(=O)COC(=O)/C=C/c2ccc(S(=O)(=O)N3CCOCC3)cc2)c1,8.4,0.76,-0.2,103.4,-8.4,-1.4,.,.,.
CN(O)/C=C/C(=O)c1ccc(Br)cc1,31.8,0.92,-0.1,97.1,-31.8,1.5,.,.,.
O=C(/C=C/Nc1ccc(Nc2ccccc2)cc1)c1cccs1,97.8,2.23,0.4,162.5*,-97.8,-1.6,166.1*,140.3*,108.4
c1ccc(OCCSc2nnnn2-c2ccccc2)cc1,170.5*,6.5*,-0.1,160.2*,-170.5,6.2,203.6*,122.9,116.6*
Cc1ccc(NC(=O)/C(Cl)=C/c2ccccc2)cc1C,138.8*,9.13*,-0.2,176.9*,-138.8,2.7,230.4*,121.6,102.3
O=c1oc2ccccc2nc1/C=C(O)/C=C/c1ccc(F)cc1,6.5,2.3,0.1,113.7,-6.5,-0.7,.,.,.
CC(Cn1nnc2ccccc21)C(=O)O (centres undefined),7.4,1.17,0.1,104.1,-7.4,-1.0,.,.,.
Cc1ccc2c(c1)-c1nc3ccccc3cc1C2=NC1CCCCC1,102.8,3.68*,0.1,172.5*,-102.8,-3.2,201.1*,131.2,123.1*
O=C(Nc1ccc(N2CCCC2)cc1)c1ccc(Br)o1,56.6,2.9,0.0,166.0*,-56.6,6.3,216.8*,134.5*,103.0
CCOc1ccc(NC(=O)COc2nsnc2N2CCOCC2)cc1,1.0,2.45,-0.2,98.2,-1.0,3.4,.,.,.
COC(=O)CSc1nc2cc3c(cc2cc1C#N)OCO3,170.0*,6.76*,0.0,155.2*,-170.0,3.6,264.5*,146.9*,117.2*
CCCc1nc2c(sc3nc4c(cc32)COC(C)(C)C4)c(=O)n1CCN(CC)CC,6.0,1.32,-0.3,92.8,-6.0,2.6,.,.,.
COc1ccc(C(=O)Nc2nc3cc(OC)c(OC)cc3c(=O)[nH]2)cc1,9.0,0.88,-0.1,97.6,-9.0,0.7,.,.,.
NC(=O)c1c(NC(=O)c2cc3ccccc3o2)sc2c1CCC2,98.3,1.19,0.4,180.9*,-98.3,2.2,195.7*,107.7,117.7*
O=[N+]([O-])c1ccc(Oc2ccc(S(=O)(=O)N3CCCCC3)cc2)cc1,16.8,0.87,-0.4,94.3,-16.8,-1.2,.,.,.
Cc1cc(C)n2cc(COc3ccc4ccccc4c3)nc2n1,146.1*,8.03*,-0.1,176.3*,-146.1,0.9,214.1*,127.1,117.4*
Clc1ccc(-c2cn3cc(Br)ccc3n2)cc1Cl,200.7*,7.16*,-0.2,164.9*,-200.7,1.6,222.2*,100.0,121.6*
Clc1ccc2nc3c4ccccc4cnn3c2c1,217.1*,7.98*,-0.1,166.0*,-217.1,2.0,237.6*,132.6,162.1*
Cc1ccc(CNC(=O)CNC(=O)c2c(C)nn(C)c2Cl)cc1,-1.8,0.94,-0.3,96.9,1.8,7.3,.,.,.
CC(=O)Nc1ccc(NC(=O)C(C)OC(=O)c2ccc3c(c2)OCCO3)cc1 (centres undefined),.,.,.,.,.,-3.4,.,.,.
CC(C)=CC(=O)Nc1nc2ccc([N+](=O)[O-])cc2s1,35.9,2.2,0.4,181.1*,-35.9,-0.7,180.1*,126.1,106.6
Cc1ccc2nc(NC(=O)Cc3cccs3)sc2c1,93.6,3.7*,-0.2,153.8*,-93.6,5.1,180.0*,137.0*,86.5
COc1ccc2c(c1)CCCN2C(N)=Nc1ccc(Cl)cc1,.,.,.,.,.,-1.7,.,.,.
c1ccc(OCc2cc(-c3ccccc3)no2)cc1,58.6,1.97,0.0,151.6*,-58.6,-2.4,169.4*,131.3,98.7
SMILES,APP 5'UTR act,NF-kB expr up,Hsp70 activator,STAT1 act,APP 5UTR inh,Wee1 degr inh,STAT1 act conf,NFkB act,STAT3 act STAT1c
CCN1CCN(C(=O)/C(C#N)=C/c2ccc(OC(F)F)cc2)CC1,15.4,1.22,-0.3,100.2,-15.4,-0.8,.,.,.
Cc1occc1C(=O)Nc1ccc2c(c1)CCC2,143.8*,4.66*,0.0,156.5*,-143.8,1.0,176.1*,130.2,108.8
O=C(Nc1nc2c(s1)CCCC2)c1ccc(Br)s1,146.1*,6.08*,-0.2,165.9*,-146.1,1.3,256.3*,138.3*,103.7
S=C(Nc1ccccn1)c1ccccn1,71.4,19.7*,0.3,153.0*,-71.4,0.1,178.0*,124.5,112.0*
O=C(Nc1nc2ccc(F)cc2s1)c1cccs1,111.8,7.38*,0.4,159.0*,-111.8,1.9,246.1*,131.6,104.5
O=C(CCCN1C(=O)CCC1=O)Nc1ccc2c(c1)OCO2,14.9,1.29,-0.3,99.4,-14.9,2.4,.,.,.
CCN(CC)c1ccc(/C=N/NC(=O)Nc2ccccc2)cc1,79.9,.,0.1,161.7*,-79.9,6.7,173.2*,134.5*,122.5*
Cc1ccc(-c2noc(-c3cccs3)n2)cc1,135.0*,7.89*,0.2,153.5*,-135.0,0.6,219.5*,111.7,110.8*
CSCCCNC(=S)Nc1ccc(N2CCOCC2)cc1N1CCOCC1,-10.2,1.15,0.2,104.4,10.2,-0.4,.,.,.
COC(=O)c1ccc(NC(=O)Cn2c(-c3nonc3N)nc3ccccc32)cc1,-12.5,1.49,0.3,103.9,12.5,-5.2,.,.,.
N#CC1=C(N)OC2=C(CC/C2=C\c2ccc(F)cc2)C1c1ccc(F)cc1 (centres undefined),5.5,1.15,-0.2,98.9,-5.5,-1.7,.,.,.
O=C(/C=C/c1ccco1)Nc1ccccn1,72.9,3.21,0.0,152.0*,-72.9,2.8,177.1*,118.0,102.8
Cc1cccc(NC(=O)Nc2cc(C)cc(C)n2)c1,173.1*,2.67,0.4,168.7*,-173.1,0.6,193.4*,121.0,99.8
CCSc1n[nH]c2nc3c(c(=O)n12)C1(CCCCC1)Cc1ccccc1-3,.,.,.,.,.,2.5,.,.,.

# Assay outcomes deposited in PubChem by several laboratories.
